Results reported in ChEMBL document CHEMBL3988442, “University of Dundee, Small-Polar-MMV Screening Library” (2021).
For some assays here: Entries with a potency or affinity are not part of this list.

How the values were obtained:
Parameters in all cases: scale not given: direction of the effect not stated beside the values
[1] = target: Protein translocase subunit SecA (Escherichia coli (strain K12)) (UniProt P10408); assay: Assay to Identify E. coli SecA ATPase Inhibitors; format: functional; conditions: 30 µM
[2] = target: T1, Ubiquitin-activating enzyme e1, putative (Leishmania donovani (strain BPK282A1)) (UniProt E9BSI1); assay: Leishmania donovani Ubiquitin Activating Enzyme (LdE1); format: functional; conditions: 30 µM
T1 sequence (whole entry): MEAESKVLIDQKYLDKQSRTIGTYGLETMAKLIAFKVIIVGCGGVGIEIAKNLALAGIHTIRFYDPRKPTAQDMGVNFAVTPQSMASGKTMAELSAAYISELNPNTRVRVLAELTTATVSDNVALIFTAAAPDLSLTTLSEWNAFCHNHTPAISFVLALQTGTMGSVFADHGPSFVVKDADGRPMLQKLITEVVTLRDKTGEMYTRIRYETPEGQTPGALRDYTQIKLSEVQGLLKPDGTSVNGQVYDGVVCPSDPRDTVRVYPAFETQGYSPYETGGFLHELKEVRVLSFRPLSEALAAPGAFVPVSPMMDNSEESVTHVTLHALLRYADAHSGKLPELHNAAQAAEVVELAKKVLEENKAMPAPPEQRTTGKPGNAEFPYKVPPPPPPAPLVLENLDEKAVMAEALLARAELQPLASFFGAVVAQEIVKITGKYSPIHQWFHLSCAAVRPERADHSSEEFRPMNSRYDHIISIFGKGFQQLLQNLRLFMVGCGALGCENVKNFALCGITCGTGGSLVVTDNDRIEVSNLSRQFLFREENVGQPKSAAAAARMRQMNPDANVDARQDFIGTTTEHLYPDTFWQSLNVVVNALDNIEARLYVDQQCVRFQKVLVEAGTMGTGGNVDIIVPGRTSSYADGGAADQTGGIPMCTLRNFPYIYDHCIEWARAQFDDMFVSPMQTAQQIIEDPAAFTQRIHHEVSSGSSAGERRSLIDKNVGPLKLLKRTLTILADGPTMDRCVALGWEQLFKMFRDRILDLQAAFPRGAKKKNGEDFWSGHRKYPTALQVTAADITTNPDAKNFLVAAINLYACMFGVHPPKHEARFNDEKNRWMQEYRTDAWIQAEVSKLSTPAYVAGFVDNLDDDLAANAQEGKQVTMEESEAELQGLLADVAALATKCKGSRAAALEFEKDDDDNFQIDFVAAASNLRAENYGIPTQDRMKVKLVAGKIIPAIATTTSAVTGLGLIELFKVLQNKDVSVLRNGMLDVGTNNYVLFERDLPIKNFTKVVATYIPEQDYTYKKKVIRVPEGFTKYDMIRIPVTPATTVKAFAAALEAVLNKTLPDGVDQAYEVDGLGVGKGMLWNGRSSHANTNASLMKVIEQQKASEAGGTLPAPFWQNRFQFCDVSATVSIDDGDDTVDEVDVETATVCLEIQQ

[3] = target: AMP-activated protein kinase, AMPK (Homo sapiens) (UniProt P54646+O43741+P54619+Q9UGJ0+Q9Y478+Q13131+Q9UGI9); assay: AMP-dependent Kinase enzyme assay. An in vitro enzyme assay that detects ADP turnover that is directly proportional to AMPK activity. This uses naive AMPK that is activated during the assay with MK-8722; format: functional; conditions: 30 µM
[4] = target: Sialic acid-binding Ig-like lectin 9 (Homo sapiens) (UniProt Q9Y336); assay: Hs-Siglec9 ALPHAscreen SOP 20170721; conditions: 10 µM
Trypanosoma cruzi = assay: Trypanosoma cruzi phosphomannomutase and mannose-1-phosphate guanylyltransferase assay; format: functional; conditions: 10 µM
[5] = target: T2, Arginase-2, mitochondrial (Homo sapiens) (UniProt P78540); assay: in vitro enzyme assay to detect the production of urea directly proportional to the activity of Arginase II; format: functional; conditions: 33.3 µM; also: in the data most compounds retested in dose-response had high values
T2 sequence (whole entry): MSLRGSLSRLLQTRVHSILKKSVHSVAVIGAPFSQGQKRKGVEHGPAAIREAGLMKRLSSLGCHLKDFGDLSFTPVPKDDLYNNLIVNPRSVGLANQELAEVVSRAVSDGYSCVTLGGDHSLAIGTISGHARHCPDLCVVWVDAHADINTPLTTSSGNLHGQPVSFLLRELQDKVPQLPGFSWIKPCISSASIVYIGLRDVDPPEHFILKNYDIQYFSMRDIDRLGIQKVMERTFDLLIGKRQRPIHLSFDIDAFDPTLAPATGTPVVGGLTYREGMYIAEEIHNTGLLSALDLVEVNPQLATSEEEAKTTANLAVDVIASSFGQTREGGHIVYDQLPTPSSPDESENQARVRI

[6] = target: T3, Proteasome subunit beta (Trypanosoma cruzi) (UniProt O96673); assay: Trypanosoma cruzi proteasome chymotrypsin-like activity (TcProtChymo) assay.; also: in the data most compounds retested in dose-response had high values; format: functional; conditions: 9.37 µM
T3 sequence (whole entry): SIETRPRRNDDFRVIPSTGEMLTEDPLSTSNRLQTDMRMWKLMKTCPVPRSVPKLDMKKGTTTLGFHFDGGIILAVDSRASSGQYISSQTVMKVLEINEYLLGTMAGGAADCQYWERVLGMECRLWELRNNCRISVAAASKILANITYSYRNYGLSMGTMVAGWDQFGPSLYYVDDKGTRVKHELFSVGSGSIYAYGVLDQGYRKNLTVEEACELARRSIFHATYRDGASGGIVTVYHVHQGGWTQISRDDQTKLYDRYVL

Homo sapiens = species: Homo sapiens; assay: To identify inhibition of the IFN signalling (Jak-Stat) pathway via expression of an eGFP reporter gene under the control of an IFN-stimulated response element (ISRE) containing MxA promoter.; format: functional; conditions: 30 µM
[7] = target: T4, Tyrosyl-tRNA synthetase, putative (Trypanosoma cruzi (strain CL Brener)) (UniProt Q4DSP6); assay: Trypanosoma cruzi tyrosyl tRNA synthetase (TcYRS) _High Tyrosine SOP; format: functional; conditions: 30 µM; also: in the data most compounds retested in dose-response had high values
T4 sequence (whole entry): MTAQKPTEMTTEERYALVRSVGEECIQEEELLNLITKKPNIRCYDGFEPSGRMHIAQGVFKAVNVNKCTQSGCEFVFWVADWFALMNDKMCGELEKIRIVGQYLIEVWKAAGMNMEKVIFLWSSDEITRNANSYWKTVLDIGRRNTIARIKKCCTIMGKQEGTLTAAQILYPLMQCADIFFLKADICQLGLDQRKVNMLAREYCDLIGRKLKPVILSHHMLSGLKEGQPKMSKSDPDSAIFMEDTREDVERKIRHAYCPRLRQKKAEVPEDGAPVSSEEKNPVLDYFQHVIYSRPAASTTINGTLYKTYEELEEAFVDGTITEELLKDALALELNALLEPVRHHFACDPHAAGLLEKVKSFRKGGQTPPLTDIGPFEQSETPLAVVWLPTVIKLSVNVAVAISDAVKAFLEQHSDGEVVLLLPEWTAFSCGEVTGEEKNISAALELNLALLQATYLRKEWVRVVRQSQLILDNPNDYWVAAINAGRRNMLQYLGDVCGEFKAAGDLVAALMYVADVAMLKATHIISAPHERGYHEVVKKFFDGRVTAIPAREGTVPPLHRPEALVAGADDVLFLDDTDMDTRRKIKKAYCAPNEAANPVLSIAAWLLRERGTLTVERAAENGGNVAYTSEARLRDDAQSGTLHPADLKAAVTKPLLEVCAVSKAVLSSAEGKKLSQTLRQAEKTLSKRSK

[8] = target: T4, Tyrosyl-tRNA synthetase, putative (Trypanosoma cruzi (strain CL Brener)); assay: Trypanosoma cruzi tyrosyl tRNA synthetase (TcYRS) SOP; format: functional; conditions: 30 µM
[9] = target: Chromo domain-containing protein 1 (Saccharomyces cerevisiae (strain ATCC 204508 / S288c) (Baker's yeast)) (UniProt P32657); assay: ScCHD-1 Enzyme Inhibition Assay; format: functional; conditions: 30 µM; also: in the data most compounds retested in dose-response had high values
Sequence of Chromo domain-containing protein 1 (Saccharomyces cerevisiae (strain ATCC 204508 / S288c) (Baker's yeast)) (P32657 whole entry, the tested form may be a part): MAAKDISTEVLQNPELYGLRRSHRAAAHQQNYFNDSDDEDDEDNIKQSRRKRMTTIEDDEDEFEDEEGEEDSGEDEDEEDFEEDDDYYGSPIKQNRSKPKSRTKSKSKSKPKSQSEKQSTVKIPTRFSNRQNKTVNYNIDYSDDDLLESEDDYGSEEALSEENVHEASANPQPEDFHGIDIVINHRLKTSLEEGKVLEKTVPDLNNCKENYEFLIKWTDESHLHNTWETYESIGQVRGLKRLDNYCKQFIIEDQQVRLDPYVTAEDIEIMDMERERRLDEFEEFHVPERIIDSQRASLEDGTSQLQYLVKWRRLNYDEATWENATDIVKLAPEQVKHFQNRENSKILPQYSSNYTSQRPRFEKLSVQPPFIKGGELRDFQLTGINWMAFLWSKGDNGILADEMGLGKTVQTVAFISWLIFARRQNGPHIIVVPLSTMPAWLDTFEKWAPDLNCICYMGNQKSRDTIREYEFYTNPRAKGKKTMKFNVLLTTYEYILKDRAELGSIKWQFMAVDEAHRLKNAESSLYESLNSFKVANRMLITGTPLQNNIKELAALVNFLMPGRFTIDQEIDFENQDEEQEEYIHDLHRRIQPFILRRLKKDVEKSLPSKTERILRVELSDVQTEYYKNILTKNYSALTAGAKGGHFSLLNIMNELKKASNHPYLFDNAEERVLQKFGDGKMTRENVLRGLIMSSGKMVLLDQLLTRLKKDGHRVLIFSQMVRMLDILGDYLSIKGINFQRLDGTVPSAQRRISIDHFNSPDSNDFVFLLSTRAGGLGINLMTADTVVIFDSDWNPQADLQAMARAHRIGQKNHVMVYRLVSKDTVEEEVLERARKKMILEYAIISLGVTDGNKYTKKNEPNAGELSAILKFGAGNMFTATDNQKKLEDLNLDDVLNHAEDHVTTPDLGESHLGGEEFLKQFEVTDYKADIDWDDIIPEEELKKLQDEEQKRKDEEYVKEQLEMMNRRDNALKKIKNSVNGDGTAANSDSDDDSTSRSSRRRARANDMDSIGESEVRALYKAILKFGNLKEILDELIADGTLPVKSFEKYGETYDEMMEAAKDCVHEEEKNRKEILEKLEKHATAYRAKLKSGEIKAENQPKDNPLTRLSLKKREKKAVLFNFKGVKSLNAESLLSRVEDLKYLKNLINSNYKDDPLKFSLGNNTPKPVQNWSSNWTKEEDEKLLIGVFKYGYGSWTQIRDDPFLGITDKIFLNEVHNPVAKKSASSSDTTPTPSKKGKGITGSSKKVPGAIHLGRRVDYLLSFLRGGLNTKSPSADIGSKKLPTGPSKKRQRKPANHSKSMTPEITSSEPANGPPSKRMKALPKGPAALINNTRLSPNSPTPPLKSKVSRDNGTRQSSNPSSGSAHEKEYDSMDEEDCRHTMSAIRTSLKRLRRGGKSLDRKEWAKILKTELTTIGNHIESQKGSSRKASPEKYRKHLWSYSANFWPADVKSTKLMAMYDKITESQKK

Sequence of Sialic acid-binding Ig-like lectin 9 (Homo sapiens) (Q9Y336 whole entry): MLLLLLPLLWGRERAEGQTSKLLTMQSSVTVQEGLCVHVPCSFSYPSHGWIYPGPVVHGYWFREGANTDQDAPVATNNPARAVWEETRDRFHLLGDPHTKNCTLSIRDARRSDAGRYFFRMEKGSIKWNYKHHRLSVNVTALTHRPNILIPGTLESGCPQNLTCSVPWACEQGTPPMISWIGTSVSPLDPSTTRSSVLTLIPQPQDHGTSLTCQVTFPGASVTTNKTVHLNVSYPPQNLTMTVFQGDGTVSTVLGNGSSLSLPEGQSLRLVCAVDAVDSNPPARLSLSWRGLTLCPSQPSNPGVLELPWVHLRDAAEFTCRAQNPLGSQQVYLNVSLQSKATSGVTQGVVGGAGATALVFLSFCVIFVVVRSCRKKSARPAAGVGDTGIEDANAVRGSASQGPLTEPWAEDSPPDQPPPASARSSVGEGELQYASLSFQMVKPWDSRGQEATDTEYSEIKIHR
Sequence of Protein translocase subunit SecA (Escherichia coli (strain K12)) (P10408 whole entry): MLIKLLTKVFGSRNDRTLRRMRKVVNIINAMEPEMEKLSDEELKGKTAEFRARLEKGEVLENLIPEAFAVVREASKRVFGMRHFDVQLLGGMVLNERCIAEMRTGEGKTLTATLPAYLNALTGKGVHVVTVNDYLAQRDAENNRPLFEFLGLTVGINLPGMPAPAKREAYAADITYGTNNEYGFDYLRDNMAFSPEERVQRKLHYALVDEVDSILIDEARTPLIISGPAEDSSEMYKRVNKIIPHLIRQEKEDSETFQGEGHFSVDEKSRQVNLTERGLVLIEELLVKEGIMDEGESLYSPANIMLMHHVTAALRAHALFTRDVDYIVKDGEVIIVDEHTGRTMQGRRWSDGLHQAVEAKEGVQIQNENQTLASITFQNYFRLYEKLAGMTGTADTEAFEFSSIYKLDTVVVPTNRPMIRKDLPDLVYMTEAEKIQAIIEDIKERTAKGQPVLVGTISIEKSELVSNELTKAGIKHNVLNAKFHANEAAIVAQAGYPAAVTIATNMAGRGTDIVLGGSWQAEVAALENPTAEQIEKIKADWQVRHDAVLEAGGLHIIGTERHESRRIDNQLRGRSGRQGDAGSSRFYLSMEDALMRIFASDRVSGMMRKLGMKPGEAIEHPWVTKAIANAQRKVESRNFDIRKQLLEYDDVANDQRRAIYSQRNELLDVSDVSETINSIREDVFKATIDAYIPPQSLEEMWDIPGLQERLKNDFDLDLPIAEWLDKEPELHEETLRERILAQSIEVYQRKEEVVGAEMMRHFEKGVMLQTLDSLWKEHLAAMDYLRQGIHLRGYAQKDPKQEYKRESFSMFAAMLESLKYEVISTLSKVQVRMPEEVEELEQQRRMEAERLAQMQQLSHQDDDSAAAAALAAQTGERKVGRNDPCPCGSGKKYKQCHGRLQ

| Compound | Percent Effect [1] [%] | Percent Effect [2] [%] | Percent Effect [3] [%] | Percent Effect [4] [%] | Percent Effect (Trypanosoma cruzi) [%] | Percent Effect [5] [%] | Percent Effect [6] [%] | Percent Effect (Homo sapiens) [%] | Percent Effect [7] [%] | Percent Effect [8] [%] | Percent Effect [9] [%] |
| --- | --- | --- | --- | --- | --- | --- | --- | --- | --- | --- | --- |
| COCCN1CCC(NCc2cccnc2)C1 (stereo unspecified) | -5.87 | -2.6 | -0.869 | -1.42 | -5.06 | 2.49 | 5.74 | 16.6 | 1.94 | -4.88 | -3.65 |
| CN(Cc1cnn(C)c1)C(=O)NCc1nnc2n1CCC2 | -4.33 | 10.1 | 2.17 | 6.31 | 4.06 | 1.52 | -0.901 | 3.9 | 5.42 | 8.86 | -6.73 |
| CN(CCC#N)C(=O)CCOc1cccc(F)c1 | -2.84 | 10.5 | 0.343 | -8.13 | -0.876 | -4.73 | 10.3 | 20.8 | 3.19 | 10.4 | -3.22 |
| CCCOc1ccc(CNC(=O)N2CCC(C(N)=O)C2)cc1 (stereo unspecified) | -0.765 | 22.8 | -8.41 | -9.27 | -2.36 | 2.28 | 5.82 | -21.1 | 4.43 | 13.9 | -2.35 |
| CC(C)c1nc(C(=O)NCCn2ccnc2)nn1-c1cccc(F)c1 | -6 | 15.8 | -4.38 | -4.66 | -3.46 | -6.47 | 1.1 | -1.8 | 1.48 | 6.17 | -5.42 |
| CCCNC(=O)COc1ccc(C)cn1 | -4.18 | 11 | -5.89 | 4.96 | 4.76 | -0.798 | 6.59 | -7.03 | 6.25 | -3.7 | -11.8 |
| CCn1c(CN2CCC(O)(C(=O)OC)CC2)nc2c(F)cccc21 | -3.73 | -44.7 | -3.77 | 0.565 | 8.27 | -3.06 | 7.85 | 11.3 | 5.39 | 9.76 | -12.4 |
| Cc1nc(CN2C[C@@H]3CN(C(=O)C4CC4)C[C@@H]3C2=O)cs1 | -1.35 | 18.9 | 1.84 | -11.9 | -5.57 | 4.78 | 14.9 | 18.6 | 1.08 | 10.3 | -6.89 |
| CC(C)(C)c1ccc(C2(C(=O)NCCS(N)(=O)=O)CC2)cc1 | -3.83 | 10.4 | 1.16 | 8.65 | 3.25 | -422 | 8.98 | 10.7 | 3.23 | 11.1 | -4.35 |
| CCn1c(CN(C)C)nnc1C1CCN(Cc2cccc(OC)c2)CC1 | 2.78 | 10.4 | -4.93 | 7.22 | -3.64 | -12.4 | 16 | 10.6 | 4.3 | 11.1 | 0.325 |
| CCCOc1ccc(CNC2CCCc3c2cnn3CC)cc1OC (stereo unspecified) | -6.15 | 15.2 | -7.05 | 11 | 6.33 | -3.04 | 5.98 | 2.78 | 9.36 | 21.5 | -12.2 |
| Cc1nc(C)n(CC2CCCN2CC(=O)NCc2ccco2)n1 (stereo unspecified) | -0.786 | 2.74 | 1.19 | 4.18 | 0.979 | -1.36 | 13.8 | 6.45 | 1.07 | -2.5 | -3.99 |
| O=C(c1ccco1)N1CCC2(CCOC2)C1 (stereo unspecified) | -0.538 | 12 | -4.74 | -1.73 | -2.16 | 3.35 | 20.1 | -9.81 | 1.06 | 7.69 | -7.58 |
| CCCc1cc(=O)[nH]c2nnc(SCC(=O)NCc3ccc(C)cc3)n12 | -0.143 | 13.7 | -0.135 | 6.56 | 3.33 | 13.6 | 20.2 | 16.9 | 6.45 | 17.5 | -7.5 |
| O=C(Nc1cc(F)ccc1OCC1CCCO1)c1ccc(O)nc1 (stereo unspecified) | -4.33 | 7.79 | 8.03 | -2.88 | 8.91 | -14.5 | 11.4 | -5.06 | 3.81 | 14.1 | -22.2 |
| c1cnnc(N2CCCC(NCc3nc(C4CC4)no3)C2)c1 (stereo unspecified) | -4.19 | -2.6 | -5.27 | 7.57 | 7.18 | 23.4 | 11.3 | -1.78 | 16.1 | 28.4 | -2.42 |
